Laboratory results reported in PubChem BioAssay AID1159580 (chemical genetic matrix, 2015).
Values joined by “and” are separate entries in the source; they are usually repeats but may differ in a detail not shown here. Equal values may be shown once. In all, about 5,500 compounds went through this assay and about 2,000 (36%) were called active. Roughly 18% stayed inconclusive and do not appear here. Cut-off read from the data, not from the text of the source: active = normalized growth mostly below about 0.91 (no sharp cut-off); inconclusive = no clear call, values can overlap the other calls; inactive = mostly above about 0.92. The list shows a part of the results.

Test: chemical genetic growth profiling, strain panel (AID 1159580);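 note: tested at 20 µM; growth read once vehicle control cultures reached saturation at 30 °C; 1 = growth at the plate median or of vehicle wells; lower values mean less growth of the strain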
Conditions: S. cerevisiae deletion strains, growth OD

Measured: normalized growth

CC(=O)Oc1ccc2c(c1)CCC1C2CC[C@@]2(C)C1CC[C@@H]2OC(C)=O (some centres undefined)
inactive: locus YAL021C, strain ccr4, stronger effect = lower value 1.01 | locus YAL026C, strain drs2, stronger effect = lower value 0.984 | locus YAL030W, strain snc1, stronger effect = lower value 0.984 | locus YBL061C, strain skt5, stronger effect = lower value 0.977 | locus YBR009C, strain hhf1, stronger effect = lower value 0.969 | locus YBR021W, strain FUR4, stronger effect = lower value 0.955 | locus YBR023C, strain chs3, stronger effect = lower value 0.957 | locus YBR171W, strain sec66, stronger effect = lower value 0.921 | locus YBR229C, strain ROT2, stronger effect = lower value 0.94 | locus YBR231C, strain swc5, stronger effect = lower value 1.02 | locus YBR279W, strain paf1, stronger effect = lower value 1.02 | locus YCL011C, strain gbp2, stronger effect = lower value 0.991 | locus YCL016C, strain dcc1, stronger effect = lower value 0.991 | locus YCL029C, strain bik1, stronger effect = lower value 0.972 | locus YCL069W, strain vba3, stronger effect = lower value 0.989 | locus YCR088W, strain abp1, stronger effect = lower value 0.978 | locus YDL005C, strain med2, stronger effect = lower value 1 | locus YDL035C, strain GPR1, stronger effect = lower value 0.971 | locus YDL040C, strain nat1, stronger effect = lower value 0.994 | locus YDL074C, strain BRE1, stronger effect = lower value 0.872 | locus YDL101C, strain DUN1, stronger effect = lower value 0.969 | locus YDL134C, strain PPH21, stronger effect = lower value 0.985 | locus YDL185W, strain tfp1, stronger effect = lower value 0.983 | locus YDL192W, strain arf1, stronger effect = lower value 0.984 | locus YDR001C, strain nth1, stronger effect = lower value 0.983 | locus YDR069C, strain doa4, stronger effect = lower value 0.983 | locus YDR101C, strain arx1, stronger effect = lower value 0.967 | locus YDR159W, strain sac3, stronger effect = lower value 0.924 | locus YDR162C, strain NBP2, stronger effect = lower value 0.969 | locus YDR195W, strain ref2 1.08 | locus YDR297W, strain sur2, stronger effect = lower value 0.988 | locus YDR318W, strain mcm21, stronger effect = lower value 0.971 | locus YDR334W, strain swr1, stronger effect = lower value 0.994 | locus YDR335W, strain msn5, stronger effect = lower value 1.03 | locus YDR388W, stronger effect = lower value 0.979 | locus YDR502C, strain sam2, stronger effect = lower value 0.969 | locus YEL003W, strain gim4, stronger effect = lower value 0.973 | locus YEL037C, strain rad23, stronger effect = lower value 0.992 | locus YEL061C, strain CIN8 (second series), stronger effect = lower value 0.992 | locus YEL061C, strain CIN8, stronger effect = lower value 0.964 | locus YER015W, strain faa2, stronger effect = lower value 1 | locus YER016W, strain bim1, stronger effect = lower value 1 | locus YER110C, stronger effect = lower value 0.984 | locus YER111C, strain swi4, stronger effect = lower value 0.986 | locus YER155C, strain BEM2 (second series), stronger effect = lower value 0.951 | locus YER155C, strain BEM2, stronger effect = lower value 0.973 | locus YER167W, strain BCK2, stronger effect = lower value 0.971 | locus YFR010W, strain ubp6, stronger effect = lower value 1 | locus YGL078C, strain dbp3, stronger effect = lower value 0.98 | locus YGL086W, strain mad1, stronger effect = lower value 0.958 | locus YGL167C, strain pmr1, stronger effect = lower value 0.973 | locus YGL173C, strain kem1, stronger effect = lower value 0.987 | locus YGL227W, strain vid30, stronger effect = lower value 0.989 | locus YGL240W, strain doc1, stronger effect = lower value 0.993 | locus YGL248W, strain PDE1, stronger effect = lower value 0.94 | locus YGL253W, strain hxk2, stronger effect = lower value 1.01 | locus YGR078C, strain PAC10, stronger effect = lower value 0.943 | locus YGR135W, strain pre9, stronger effect = lower value 0.986 | locus YGR229C, strain SMI1, stronger effect = lower value 0.954 | locus YGR252W, strain gcn5, stronger effect = lower value 0.947 | locus YHR013C, strain ard1, stronger effect = lower value 1.02 | locus YHR027C, strain rpn1, stronger effect = lower value 0.995 | locus YHR030C, strain SLT2, stronger effect = lower value 0.988 and 0.952 | locus YHR079C, strain IRE1 (second series), stronger effect = lower value 0.977 | locus YHR079C, strain IRE1, stronger effect = lower value 0.937 | locus YHR094C, strain hxt1, stronger effect = lower value 0.978 | locus YHR129C, strain ARP1, stronger effect = lower value 0.982 | locus YHR142W, strain chs7, stronger effect = lower value 0.953 | locus YHR200W, strain rpn10, stronger effect = lower value 0.963 | locus YIL066C, strain RNR3, stronger effect = lower value 0.948 | locus YIL073C, strain SPO22, stronger effect = lower value 0.97 | locus YIL125W, strain kgd1, stronger effect = lower value 0.966 | locus YIR030C, strain dcg1, stronger effect = lower value 0.981 | locus YJL092W, strain hpr5, stronger effect = lower value 0.975 | locus YJL095W, strain BCK1 (second series), stronger effect = lower value 0.973 | locus YJL095W, strain BCK1, stronger effect = lower value 0.926 and 0.951 | locus YJL115W, strain asf1, stronger effect = lower value 0.997 | locus YJL129C, strain trk1, stronger effect = lower value 0.886 | locus YJL134W, strain LCB3, stronger effect = lower value 0.978 | locus YJL154C, strain vps35, stronger effect = lower value 0.995 | locus YJL164C, strain tpk1, stronger effect = lower value 0.958 | locus YJL166W, strain qcr8, stronger effect = lower value 0.988 | locus YJL168C, strain set2, stronger effect = lower value 0.963 | locus YJL187C, strain SWE1 (second series), stronger effect = lower value 0.956 | locus YJL187C, strain SWE1, stronger effect = lower value 0.979 | locus YJR043C, strain POL32, stronger effect = lower value 0.976 | locus YJR066W, strain TOR1, stronger effect = lower value 0.956
active: locus YDR137W, strain rgp1, stronger effect = lower value 0.841 | locus YDR392W, strain spt3, stronger effect = lower value 0.674
